This is a sample that favours compounds with a hit; in the whole collection about 15% have one here.
DT40 TDP1 no CPT: qHTS for Inhibitors of human tyrosyl-DNA phosphodiesterase 1 (TDP1): qHTS in cells in absence of CPT | DT40 Tdp1-/- hTDP1 cells, no CPT, ATP luminescence, 48 h | Potency, µM (series often up to 46.2 µM), for inactives: at the top dose activity change, negative = growth inhibition, most hits filed as inhibitors | 420,000 tested, 15% active | AID 686978, 2013; note: nearly all actives have a fitted effect of over 55% in size
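Luminescent ATP content (CellTiter-Glo) served as the growth readout. Knockout chicken DT40 cells expressing human TDP1 were exposed to compounds without camptothecin for a minimum 48 hr at 37 °C.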
12-LOX inh: Primary qHTS assay for inhibitors of human arachidonate 12S-lipoxygenase (ALOX12): Round 2; Polyunsaturated fatty acid lipoxygenase ALOX12 (Homo sapiens), P18054; purified 12hLO, xylenol orange hydroperoxide absorbance; Potency, µM (titrated, usually from 108 µM), inactives show at the top dose activity change, negative = inhibition, most hits filed as inhibitors; 580,000 tested, 1.1% active; AID 1671190, 2021
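Purified human 12hLO (150 nM final) in 25 mM Hepes, 0.01% Triton X-100, pH 7.0 was preincubated 15 min at room temperature with compound. Then 40 uM arachidonic acid was added, 30 min. Hydroperoxide was read by Fe-XO absorbance ratio 573/405 nm.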
ELG1 repair inh: qHTS screen for small molecules that inhibit ELG1-dependent DNA repair in human embryonic kidney (HEK293T) cells expressing luciferase-tagged ELG1 | HEK293T ELG1-luciferase reporter, luminescence, 16 h; DNA damage induced by 5-fluorouridine | Potency, µM (doses to about 46.1 µM), inactives show at the highest dose activity change, negative = inhibition, usual class: inhibitors | 330,000 tested, 2.3% active | AID 504467, 2011; note: nearly all actives have a fitted effect of over 55% in size
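Step one: seed 2,000 cells per well. Step two: pin-transfer compound or DMSO alongside 5-fluorouridine. Step three: incubate 16 hr, 37 °C, 5% CO2. Step four: add ONE-Glo, wait 30 min, read luminescence.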
TDP1 cell CPT: qHTS for Inhibitors of human tyrosyl-DNA phosphodiesterase 1 (TDP1): qHTS in cells in presence of CPT; chicken DT40 Tdp1-/-;hTDP1 cells + 20 nM CPT, ATP luminescence, 48 h; Potency, µM (series often up to 46.2 µM), inactives show at the top dose activity change, negative = growth inhibition, actives largely listed as inhibitors; 420,000 tested, 12% active; AID 686979, 2013; note: nearly all actives have a fitted effect of over 55% in size
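Cell growth measured by CellTiter-Glo luminescence after a minimum 48 h, 37 C compound exposure with 20 nM CPT in Tdp1-knockout DT40 cells stably expressing hTDP1, seeded 400/well; qHTS titration format.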
RORg inh: qHTS for inhibitors of ROR gamma transcriptional activity | Potency, µM (doses to about 53.6 µM), without a hit: top-dose activity change, negative = inhibition, actives largely listed as inhibitors | AID 2551, 2010 | Nuclear receptor ROR-gamma (Mus musculus), P51450 | Drosophila S2 Gal4-RORgamma UAS-luciferase reporter, 20 h | 310,000 tested, 5.4% active; note: nearly all actives have a fitted effect of over 60% in size
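Read-out: Photinus luciferase luminescence; inhibitors lower reporter signal. Insect Schneider cells with Gal4-ROR gamma fusion under metallothionein promoter, UAS reporter; 700 uM final copper sulfate induction, 20 hr, ambient temperature.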
Gal4-VP16 FLuc: VP16 counterscreen qHTS for inhibitors of ROR gamma transcriptional activity; Drosophila S2 Gal4-VP16 UAS-luciferase, luminescence, 20 h; AID 2546, 2010; Potency, µM (highest dose often 53.6 µM), without a hit: top-dose activity, negative = inhibition, usual class: inhibitors; 310,000 tested, 3.5% active;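 note: Gal4-VP16 expression switched on by copper sulfate through the metallothionein promoter; nearly all actives have a fitted effect of over 50% in size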
The depositor's hits bear a star; ? = inconclusive; · = not tested or not shown. Calls come from the whole dose curve; as a rule, active = well fitted curve in the direction sought with a large enough effect; inconclusive = small, poorly fitted or top-dose-only effect, or another doubt; inactive = no such curve, though single readings can be large; an effect the other way counts as inactive or inconclusive. % is set by controls: 0 for no effect and ±100 for the full control effect; potency is the fitted concentration of half-maximal effect.

SMILES	DT40 TDP1 no CPT	12-LOX inh	ELG1 repair inh	TDP1 cell CPT	RORg inh	Gal4-VP16 FLuc
COc1ccc(CCNC(=O)C(C(=O)c2ccccc2)n2ccccc2=O)cc1OC (centres undefined)	5.8µM*	-14%	14%	-20%	-11%	-9%
C=CS(=O)(=O)N(Cc1ccc(Cl)c(Cl)c1)C[C@@H](O)CO	21µM*	·	9.2µM*	21µM*	·	·
CN(c1ccc(C(=O)N2CCN(Cc3ccccc3)CC2)cc1)S(=O)(=O)c1ccc(Cl)cc1	16µM*	0%	-17%	?	?	-8%
CCn1nc(C)c(CN(CCOC)C(=O)C2COc3ccccc3C2)c1C (centres undefined)	·	12%	·	·	·	·
Cc1noc([C@@H]2CN(C(=O)CC(C)C)C[C@H]2CO)n1	·	33%	·	·	·	·
O=C(NCCCN1CCCC1=O)c1ccc2c(=O)n(Cc3ccco3)c(=S)[nH]c2c1	?	-26%	-24%	16µM*	?	0%
CCN1CCN(c2ncnc3c2cnn3-c2cccc(C)c2)CC1	?	-11%	·	23µM*	·	·
CN1CCN(C(=S)Nc2cc(S(=O)(=O)N3CCOCC3)ccc2Cl)CC1	-16%	-3%	-11%	-3%	7%	7%
CCC(=O)Nc1nc(-c2ccc3c(c2)CC(C)N3S(C)(=O)=O)cs1 (centres undefined)	16µM*	12%	?	?	26%	0%
CC(C)CN1CCc2[nH]cnc2C12CCN(C(=O)CN1CCOC1=O)CC2	·	11%	·	·	·	·
C[C@H]1[C@@H](NC(=O)Nc2ccc(C#N)cc2)CC[C@@]23CCCN2C(=O)CCC[C@@H]13	·	5%	·	·	·	·
Cc1cc(C)n(S(=O)(=O)c2cc(C(=O)O)c(Cl)cc2Cl)n1	?	-22%	-1%	-1%	1%	0%
CCOc1ccc(C2=NC(c3cccs3)=Nc3ccc(CC)cc3N2)cc1OCC	18µM*	7%	·	?	·	·
CCCCCc1c(-c2cccc(F)c2)ncn1CCc1ccccc1OC	18µM*	-71%	·	23µM*	·	·
NC(=O)NCCC(=O)N1CCc2onc(C(c3ccccc3)c3ccccc3)c2C1	·	25%	·	·	·	·
CNC(=O)Cn1c(C)cc(=O)c2cccc(OC)c21	-2%	25%	20%	20%	15%	-5%
O=c1c2ccccc2nc2n1C(CSc1ccc(F)cc1)CS2 (centres undefined)	3%	1%	-20%	1%	-4%	6%
Cc1ccc(N2C(=O)CS(=O)(=O)C23C(=O)N(Cc2cccc(F)c2)c2ccccc23)cc1Cl (centres undefined)	23µM*	-19%	·	23µM*	·	·
Cc1ccc(C2=NCC(C)n3c2c2ccc(C(F)(F)F)cc2[n+]3[O-])cc1 (centres undefined)	·	-8%	·	·	·	·
COc1cc(/C=N\n2nnnc2N)ccc1OCc1ccc(F)cc1	-20%	153%	?	-8%	-4%	?
O=C(Oc1cccc2cccnc12)c1ccc2ccccc2c1	·	4%	·	·	·	·
O=C(Nc1ccc(N2CCOCC2)cc1)c1ccc(Br)o1	-23%	-1%	?	-11%	?	?
COc1ccc(NC(=O)C2CCCN(S(=O)(=O)c3ccc(F)cc3)C2)cc1 (centres undefined)	15µM*	-23%	·	15µM*	·	·
Cn1cc(-c2csc(C(C)(O)c3cccc(F)c3)n2)cn1 (centres undefined)	-12%	-8%	·	-9%	·	·
COc1ccccc1CNc1nc(-c2cccc(C#N)c2)nc2ccccc12	?	-24%	·	?	16%	-1%

Screening results as filed in PubChem BioAssay.
